Screens from PubChem BioAssay.
The list is not random: actives were taken first. Their share in the collection is about 2.3%.
Bcl-xL primary: inhibitors of human Bcl-xL, primary screen, biochemical, fluorescence polarization, HTS. Bcl-2-like protein 1 (Homo sapiens), Q07817. GST-Bcl-xL / FITC-Bim BH3 peptide fluorescence polarization. inhibition, % at 10.9 µM. 320,000 compounds, 0.7% hits;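 active = inhibition above the mean of all tested compounds plus 3 SD, cutoff set per campaign, cut at about 30% in these data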;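 also: inhibitors lower millipolarization by displacing the labeled peptide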
Mcl1-Noxa inh: Mcl-1/Noxa binding inhibitors, primary screen, biochemical, TR-FRET, 1536-well; AID 1022, 2008; Induced myeloid leukemia cell differentiation protein Mcl-1 (Homo sapiens), Q07820; inhibition, % at 21.7 µM; 220,000 compounds, 1.5% hits; TR-FRET Mcl-1/Noxa peptide binding, 2 h;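 active = compounds that cut the protein-peptide binding signal by more than 50% relative to plate controls in a single-dose test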;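 also: His-tagged Mcl-1 with rhodamine Noxa BH3 peptide and terbium anti-His antibody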
GLD-1 RNA inh: GLD-1/TGE RNA complex disruptors, primary screen, biochemical, fluorescence polarization; inhibition, % at 5.96 µM; 320,000 compounds, 0.44% hits; Female germline-specific tumor suppressor gld-1 (Caenorhabditis elegans), Q17339; purified GLD-1 + fluorescein TGE RNA;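 active = percent inhibition above a per-plate cutoff, the plate mean of test compounds plus 3 SD, cut at about 30% in these data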
Target sequence (Q17339 whole entry, looked up): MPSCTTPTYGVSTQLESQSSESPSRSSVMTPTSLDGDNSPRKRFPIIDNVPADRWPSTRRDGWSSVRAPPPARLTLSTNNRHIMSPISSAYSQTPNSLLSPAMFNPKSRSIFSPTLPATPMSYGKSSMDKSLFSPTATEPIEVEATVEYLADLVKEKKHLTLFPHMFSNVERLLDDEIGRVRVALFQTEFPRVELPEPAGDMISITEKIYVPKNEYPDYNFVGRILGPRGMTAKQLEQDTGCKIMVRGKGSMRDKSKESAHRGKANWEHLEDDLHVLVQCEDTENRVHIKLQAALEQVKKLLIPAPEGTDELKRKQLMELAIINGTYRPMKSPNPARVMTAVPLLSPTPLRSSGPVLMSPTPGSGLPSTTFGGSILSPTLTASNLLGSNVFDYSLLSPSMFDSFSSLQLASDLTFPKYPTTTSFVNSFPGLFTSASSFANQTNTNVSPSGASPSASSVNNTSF
MCL1 BIM primary: inhibitors of MCL1 binding to BIM-BH3, primary screen, biochemical, fluorescence polarization | AID 2057, 2009 | GST-MCL1 / FITC-Bim-BH3 fluorescence polarization | 320,000 compounds, 0.68% hits | Induced myeloid leukemia cell differentiation protein Mcl-1 (Homo sapiens), Q07820 | inhibition, % at 10.9 µM;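 active = inhibition above the mean inhibition of all tested compounds plus 3 SD, set per campaign, cut at about 40% in these data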;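 also: higher means more loss of mP so more displacement of Bim peptide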
Bim-Mcl-1: inhibitors of Bim peptide binding to Mcl-1, primary screen, biochemical, bead-based flow cytometry, multiplex. Induced myeloid leukemia cell differentiation protein Mcl-1 (Homo sapiens), Q07820. Bim peptide-Mcl-1 binding. inhibition, % at 10 µM. 190,000 compounds, 0.1% hits; in the data active = inhibition above about 40%
Mcl1 Bid PPI: Mcl-1/Bid binding inhibitors, primary screen, biochemical, TR-FRET, 1536-well; TR-FRET Mcl-1/Bid-Dy647 peptide binding; inhibition, % at 21.7 µM; 220,000 compounds, 0.97% hits;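 active = compounds that cut the binding signal by more than half at the single screening dose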;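 also: His-tagged Mcl-1 with europium anti-His antibody binding Bid BH3 peptide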
Of the large screens only hits and unclear results are named; the others gave an inactive call.

Oc1ccc(C=Nc2ccc3ncccc3c2)c(O)c1	none
CN(c1ccc(C(=O)Nc2ccc(CC#N)cc2)cc1)S(C)(=O)=O	none
CCn1nc(C)c(CNC(=O)CCc2nnc(Cc3c[nH]c4ccccc34)o2)c1C	none
CCOc1cccc(C2C(C(=O)c3ccc(C)o3)=C(O)C(=O)N2Cc2ccncc2)c1 (stereo not drawn)	none
COc1cccc(NC(=O)COC(=O)c2ccccc2C(=O)N2CCN(c3ccccc3)CC2)c1	Bcl-xL primary 49, GLD-1 RNA inh 44, MCL1 BIM primary 50
CC(C)CCN(C(=O)C1CSC2(C)CCC(=O)N12)c1c(N)n(Cc2ccccc2)c(=O)[nH]c1=O (stereo not drawn)	none (no result: Mcl1-Noxa inh, Bim-Mcl-1, Mcl1 Bid PPI)
NS(=O)(=O)c1ccc(Nc2nc(-c3ccc4ccccc4c3)cs2)cc1	none
Nc1ccc(C(=O)OCC(=O)Nc2ccc3c(c2)OCO3)cc1[N+](=O)[O-]	Mcl1-Noxa inh 52
Nc1c(C(=O)Nc2ccc(F)cc2)sc2nc(-c3ccco3)ccc12	Mcl1-Noxa inh 98, Mcl1 Bid PPI 91
N#C/C(=C/c1ccc(-c2ccc(S(N)(=O)=O)cc2)o1)c1nc2ccccc2s1	Bcl-xL primary 45, Mcl1 Bid PPI 53
COC/C=C/C1=CC2=CC(=O)C(C)(OC(=O)c3cnc4ccccc4n3)C(=O)C2=CN1c1ccc(CO)cc1 (stereo not drawn)	MCL1 BIM primary 91 (no result: Mcl1-Noxa inh, Bim-Mcl-1, Mcl1 Bid PPI)
O=[N+]([O-])c1ccccc1N/N=C/c1cccc(O)c1O	Mcl1-Noxa inh 54 (no result: Bim-Mcl-1)
CC(=O)c1ccc(S(=O)(=O)N2CCn3cccc3C2C)cc1 (stereo not drawn)	Bcl-xL primary 43, MCL1 BIM primary 42 (no result: Mcl1-Noxa inh, Bim-Mcl-1, Mcl1 Bid PPI)
Cc1cccc(N/N=C/c2ccc(O)c(O)c2O)c1	Mcl1-Noxa inh 53 (no result: Bim-Mcl-1)
COCc1ccc(C(=O)NC2CCCN(Cc3ccccc3F)C2)o1 (stereo not drawn)	Bcl-xL primary 36 (no result: Mcl1-Noxa inh, Bim-Mcl-1, Mcl1 Bid PPI)
COc1cccc(NC(=O)CCS(=O)(=O)c2ccc3c(c2)oc(=O)n3C)c1	none (no result: Mcl1-Noxa inh, Bim-Mcl-1, Mcl1 Bid PPI)
COc1ccc(NC2CCN(C3CC(=O)N(c4ccc(F)c(Cl)c4)C3=O)CC2)cc1 (stereo not drawn)	Mcl1-Noxa inh 56.0
CC1CN(C2CCN(S(=O)(=O)c3ccccc3)CC2)CC(C)O1 (stereo not drawn)	none
O=C(NCCc1ccccc1)C1CC(=O)N(C2CCCC2)C1 (stereo not drawn)	none (no result: Mcl1-Noxa inh, Bim-Mcl-1, Mcl1 Bid PPI)
O=C(c1cc(F)ccc1F)C1CCCN(C(=O)CCCN2CCCCC2=O)C1 (stereo not drawn)	Bcl-xL primary 51
Cc1ccc(S(=O)(=O)N2CCN(C(=O)COC(=O)c3cncc(Br)c3)CC2)c(C)c1	none (no result: Bcl-xL primary, Mcl1-Noxa inh, MCL1 BIM primary, Bim-Mcl-1, Mcl1 Bid PPI)
O=C(/C=C/c1cccc([N+](=O)[O-])c1)Nc1ccc(NC(=O)c2cccs2)cc1	Mcl1-Noxa inh 59, Mcl1 Bid PPI 81
NC(=S)n1[nH]c(-c2ccc([N+](=O)[O-])cc2)c(N=Nc2ccc(O)cc2)c1=O	Mcl1-Noxa inh 73, Mcl1 Bid PPI 65
CS(=O)(=O)c1ccc(-c2csc(-c3cccnc3)n2)cc1	Bcl-xL primary 31.5 (no result: Mcl1-Noxa inh, Bim-Mcl-1, Mcl1 Bid PPI)
COc1ccc(CCNC(=O)C23CCC(C)(C(=O)O2)C3(C)C)cc1OC (stereo not drawn)	none
N/C(=N\OC(=O)CCC1CCCC1)c1ccncc1	Bim-Mcl-1 95
C=CCn1c(=S)[nH]c2sc3c(c2c1=O)CCC3	Mcl1-Noxa inh 56 (no result: Bcl-xL primary, GLD-1 RNA inh, MCL1 BIM primary)
CSc1ccccc1NC(=O)CSc1nncs1	none
CC(=O)c1cccc(NC(=O)C(Sc2ncnc3ccccc23)c2ccccc2)c1 (stereo not drawn)	Mcl1 Bid PPI 56
Cc1ccc(CC(=O)NCC(O)c2ccccc2)cc1 (stereo not drawn)	none (no result: Mcl1-Noxa inh, Bim-Mcl-1, Mcl1 Bid PPI)
O=C(Nc1ccc2c(c1)OCO2)c1cnccn1	none
Cc1nn(CC(=O)Nc2ccc3c(c2)nc(CCN2CCCCC2)n3C)c(=O)c2ccccc12	none
COc1ccc2c(c1)CC/C(=C/c1ccco1)C2=O	none
CN(C)c1ccc(NC(=O)c2cccc(C(=O)Nc3ccc(N(C)C)cc3)n2)cc1	Mcl1-Noxa inh 86
COc1cc(C(F)(F)F)nc2ccc(C#CCOC(=O)Nc3ccccc3)cc12	Bcl-xL primary 36 (no result: Bim-Mcl-1)
Cc1cccc(OCCCC(=O)Nc2ccc(N(C)C)cc2)c1	Mcl1-Noxa inh 77
CC(=O)Nc1ccccc1C(=O)C(=O)Nc1ccc(C(=O)NCC2CCCO2)cc1 (stereo not drawn)	none
